High-throughput results (PubChem)
Shown are actives, neighbours in structure and some others; about 2.5% of the full set was active somewhere.
Cruzain inh noDet = inhibitors of Trypanosoma cruzi cruzain without detergent. 200,000 tested, 2.3% active. purified cruzain, Z-FR-AMC fluorescence, no detergent. P25779. Potency, µM, inactives show max response, negative = inhibition, actives largely listed as inhibitors;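 further: plate controls were enzyme without inhibitor for no effect and buffer without enzyme for full effect; nearly all actives have a fitted effect of over 40% in size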
Target sequence (P25779 123-467 limits assumed): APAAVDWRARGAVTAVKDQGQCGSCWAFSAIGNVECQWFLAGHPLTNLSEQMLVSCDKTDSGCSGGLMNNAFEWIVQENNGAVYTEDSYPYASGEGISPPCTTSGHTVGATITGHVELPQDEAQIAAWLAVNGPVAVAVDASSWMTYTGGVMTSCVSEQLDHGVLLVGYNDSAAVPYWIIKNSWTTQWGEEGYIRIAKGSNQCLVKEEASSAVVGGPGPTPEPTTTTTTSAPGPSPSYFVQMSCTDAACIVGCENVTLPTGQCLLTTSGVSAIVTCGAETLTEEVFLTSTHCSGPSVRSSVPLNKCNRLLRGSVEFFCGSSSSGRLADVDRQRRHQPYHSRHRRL
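Purified cruzain at 1.5 nM, pre-incubated 15 min with compound at room temperature in 100 mM sodium acetate pH 5.5, 5 mM DTT, 0.00005% Triton X-100. Reaction started with 2 uM Z-FR-AMC; AMC fluorescence increase over 60 s gives rate.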
Cruzain inh Det = inhibitors of Trypanosoma cruzi cruzain with detergent; Potency, µM, inactives show max response, negative = inhibition, most hits filed as inhibitors; P25779; 200,000 tested, 0.43% active; AID 1478; purified cruzain, Z-FR-AMC fluorescence, 0.01% Triton;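 further: plate controls were neutral wells for no effect and buffer without enzyme for full effect; nearly all actives have a fitted effect of over 40% in size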
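Read-out: AMC fluorescence (360 nm excitation, 450 nm emission), four reads over 2 min, first-to-third difference used. Conditions: cruzain 1.5 nM, Z-FR-AMC 2 uM, pH 5.5 acetate, 5 mM DTT, 0.01% Triton X-100.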
* = called active by the depositor; ? = inconclusive. The call rests on the fitted dose curve; in most records, active means well fitted curve in the direction sought with a large enough effect; inconclusive means small, poorly fitted or top-dose-only effect, or another doubt; inactive means no such curve, though single readings can be large; an effect the other way counts as inactive or inconclusive. Potency means the concentration at half of the fitted maximal effect.

SMILES	Cruzain inh noDet	Cruzain inh Det
Cc1nc(N2CCOCC2)c2nc(-c3ccccc3)n(CCN(C)C)c2n1	0%	-10%
Cc1ccc(C)c(NC(c2ccccc2)c2nnc(-c3ccccc3F)o2)c1 (stereo unspecified)	4%	-2%
COc1ccccc1NS(=O)(=O)c1ccc(N/N=C(\C)C(C)C)c([N+](=O)[O-])c1	-2%	-5%
Cc1ccc(C(=O)CN2/C(=C(\O)c3ccccc3)C(=O)c3ccccc3S2(=O)=O)c(C)c1	25µM*	0%
Cc1cccc(NC(=O)CSc2nnc(NC(=O)CN3CCCCC3)s2)c1	-14%	-4%
COC(=O)CSc1nc(N)c2c3c(sc2n1)C(c1ccccc1)SC(c1ccccc1)C3 (stereo unspecified)	13µM*	?
COc1ccc(NC(=O)Nc2cccc(-c3cn4cccnc4n3)c2)cc1	9%	2%
CCOc1ccc(-c2ccc(NS(=O)(=O)c3ccc(C)cc3)cc2)nn1	-28%	-7%
Cc1ccccc1Nc1c(-c2cccc(N(C)C)c2)nc2ccc(Br)cn12	6%	0%
Cc1cccc(NC(=O)CNc2cc(C)ccc2C)c1	20µM*	-5%
COc1cc(Nc2ncc3c(n2)CCN(Cc2cc(Br)cs2)C3)cc(OC)c1	25µM*	-8%
COc1ncc2ncc(=O)n(C[C@H]3CCCO3)c2n1	-2%	-3%
O=C(CS(=O)(=O)c1cccc2nsnc12)Nc1ccccc1Cl	-5%	-3%
CCOC(=O)c1cccc(NC(=O)CSc2nc3cc4ccccc4cc3[nH]2)c1	?	-7%
CCc1nn2c(=O)cc(COC(=O)CNC(=O)c3ccccc3)nc2s1	-9%	-4%
COc1ccc(-c2nc3ccccc3o2)cc1NC(=O)c1cccc2c(Cl)cccc12	17%	0%
CC(C)Oc1ccc(CNC(=O)C2CCN(C(=O)N3CCOc4ccc(Cl)cc43)CC2)cc1	?	-2%
O=C(OCN1C(=O)c2ccccc2C1=O)C1CCCCC1	-26%	-1%
CC(C)=C(C#N)c1nc2ccccc2s1	-5%	-7%
CC1(C)Cc2c(C#N)c(N3CCN(C(=O)c4ccccc4Cl)CC3)nc(-c3ccco3)c2CS1	?	11µM*
Cc1ccc2sc3ccc(NC(=O)c4ccccc4Cl)cc3c(=O)c2c1	25µM*	3%
CCOC(=O)c1cccc(NC(=O)NCCc2c(C)nn(C)c2C)c1	1%	0%
O=C(NC1CCCC1)c1ccc2c(c1)N(Cc1ccccc1Cl)C(=O)c1ccccc1S2	?	0%
C/C(=N\NC(=O)c1ccc(C)cc1C)c1ccc2c(c1)Nc1ccccc1S2	?	-2%
CC1=C(C(=O)Nc2ccccc2)C(c2ccco2)C(C#N)=C(SCC(=O)Nc2cccc(C)c2C)N1 (stereo unspecified)	?	-8%
SMILES	Cruzain inh noDet	Cruzain inh Det
COc1ccc(S(=O)(=O)NCC(c2ccc(N(C)C)cc2)N2CCCC2)cc1F (stereo unspecified)	6%	1%
COc1ccc(NC(=O)Cn2c(=O)n(Cc3ccc(C(=O)NCc4ccccc4Cl)cc3)c(=O)c3ccccc32)cc1OC	-8%	-1%
O=C(Nc1nc(-c2ccccc2)cs1)C1CCCCN1S(=O)(=O)c1ccccc1 (stereo unspecified)	?	-11%
Cc1cc(C)cc(OCC(=O)Nc2ccc(N3CCN(S(C)(=O)=O)CC3)cc2)c1	16µM*	-1%
CCOC(=O)C(Cc1ccc(O)cc1)NC(=O)CNC(=O)C(CC(C)C)NC(=O)OC(C)(C)C (stereo unspecified)	10µM*	13µM*
O=C(Nc1ccc(Cl)cc1)Nc1nnc(CSCc2ccccc2Cl)s1	6.3µM*	-1%
CCCc1nnc(NC(=O)Nc2ccccc2Cl)s1	-12%	-2%
O=C(CSc1nc(-c2ccc(F)cc2)nc2c1Cc1ccccc1O2)Nc1cccc(C(=O)O)c1	-2%	-4%
Cc1ccc(S(=O)(=O)NC(=O)OC23COCN2COC3)cc1	1%	1%
COc1cc2c(cc1NC(=S)Nc1cccc(C)c1)oc1ccccc12	32µM*	-3%
CCCn1c(Nc2nc3ccccc3n2C)nc2ccccc21	20µM*	0%
COc1cccc(CNC(=O)CCc2c(C)nc3c(c(C)nn3-c3ccc(C)c(C)c3)c2C)c1	-22%	-4%
O=C(NC1CC(=O)N(c2ccc(Cl)cc2)C1)c1cccs1 (stereo unspecified)	-3%	-3%
COc1ccccc1N1CCN(C(=O)CN2C(=O)COc3ccc(S(=O)(=O)N4CCOCC4)cc32)CC1	?	-2%
CCc1ccc(NC(=O)CO/N=C(\C)c2cc3ccccc3o2)cc1	-9%	-9%
Cc1ccc2cccc(NC(=O)c3ccc(-c4ccc(Br)cc4)o3)c2n1	-12%	1%
O=C(CNC(=O)c1ccccc1)OCC(=O)N1c2ccccc2Sc2ccccc21	10µM*	10µM*
COc1ccc(S(=O)(=O)N(CC(=O)N(C)Cc2ccccc2)c2ccc(Cl)cc2)cc1	-2%	-6%
N#Cc1ccc(-c2ccccc2)nc1SCC(=O)c1cc2ccccc2oc1=O	20µM*	-5%
Cc1ccc(C)c(NC(=O)CN2C(=O)CCc3ccccc32)c1	-11%	-11%
COc1cc(NC(=O)c2noc3c2CC(C)CC3)c(OC)cc1Cl (stereo unspecified)	2%	0%
COc1cc2c(cc1NC(=O)C(C)OC(=O)/C=C/c1ccc(OC(F)F)cc1)oc1ccccc12 (stereo unspecified)	32µM*	0%
O=C(c1ccc(Cn2c(=O)[nH]c3ccccc3c2=O)cc1)N1CCN(c2ccc(F)cc2)CC1	20%	-6%
COCCNc1ccc(-c2nc(-c3ccco3)no2)cc1[N+](=O)[O-]	3.2µM*	-3%
CSc1ccc(Cn2nnc(C(=O)Nc3ccc(C)c(C)c3)c2N)cc1	25µM*	5%
SMILES	Cruzain inh noDet	Cruzain inh Det
CC(=O)NCCC(=O)Nc1cccc(S(=O)(=O)N(C)c2ccccc2)c1	-4%	1%
CCCCCCN(C(=O)CCCCCN1C(=O)NC(c2ccc(-c3ccccc3)cc2)C(C(=O)OCc2ccccc2)=C1C)C(C(=O)NCCCC)c1ccc(-c2ccccc2)cc1 (stereo unspecified)	?	-1%
Cc1[nH]nc(-c2ccc(OCc3cnn(-c4ccccc4)c3)cc2O)c1Oc1ccccc1F	20µM*	2%
CCn1cc2nc(SCc3cc(C)ccc3C)n(CCc3ccccc3)c(=O)c2n1	?	1%
CCCCC/C=C\C[C@@H]1O[C@H]1C(O)/C=C\C/C=C\CCCC(=O)O (stereo partly specified)	-9%	1%
O=C(O)Cc1sc(Nc2ccccc2)nc1-c1ccccc1	-25%	-17%
COc1ccc(C(=O)/C=C/c2ccc(N3CCCCC3)c([N+](=O)[O-])c2)cc1	-17%	-5%
Cc1ccccc1NC(=O)c1sc2nc3c(c(-c4ccco4)c2c1N)CCC3	-27%	-4%
C=CCSc1nnc(NC(=O)COc2ccc3ccccc3c2)s1	13µM*	4%
Cc1ccc2nc(/C(C#N)=C\c3ccc(Oc4ccc([N+](=O)[O-])cn4)cc3)[nH]c2c1	10µM*	-1%
O=C(CSc1ncnc2c1cnn2-c1ccc(Cl)cc1)NCc1ccc2c(c1)OCO2	13µM*	3%
Cc1cc2nc(/N=C(\N)NC(=O)N3c4ccccc4Sc4ccccc43)nc(C)c2cc1C	16µM*	-4%
CCOc1ccc(/C=N/NC(=O)Cc2csc(Nc3cccc(C(F)(F)F)c3)n2)c(OCC)c1	?	4%
COc1c(Cl)cc(C(=O)Nc2cccc(-c3nc4ccccc4[nH]3)c2)cc1Cl	?	-2%
